Measured values: PubChem BioAssay (Tox21)
Results filed as inconclusive are left out. Active and inactive are the calls of the source. Unless noted, the call rests on the fitted dose curve; in most records, active means well fitted curve in the direction sought with a large enough effect in the repeat runs; inconclusive means weak or mixed curves; inactive means no such curve, though single readings can be large; an effect the other way counts as inactive or inconclusive.

Experiments:
[1] = qHTS assay to identify small molecule agonists of the peroxisome proliferator-activated receptor delta (PPARd) signaling pathway - cell viability counter screen (AID 743211); further: nearly all actives have a fitted effect of over 55% in size
How it was run: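 In the same wells used for beta-lactamase reporter measurement, cytotoxicity is scored by CellTiter-Glo. HEK293H PPARd-bla cells receive compound for 17 h at 37C following a 5 h settling period.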

[2] = biological target: Peroxisome proliferator-activated receptor delta (Homo sapiens) (UniProt Q03181); assay: qHTS assay to identify small molecule agonists of the peroxisome proliferator-activated receptor delta (PPARd) signaling pathway (AID 743212; calls by dose curve)
How it was run: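 Read-out: beta-lactamase FRET fluorescence after 2 h room-temperature incubation with LiveBLAzer B/G substrate. Cells were HEK293H carrying a UAS-bla reporter for PPARd, treated at 37 C with DMSO-dissolved compounds.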

[3] = qHTS assay to identify small molecule antagonists of the peroxisome proliferator-activated receptor delta (PPARd) signaling pathway - cell viability counter screen (AID 743213); further: nearly all actives have a fitted effect of over 50% in size
How it was run: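 PPARd-bla HEK293H cells were treated with compounds plus agonist L165041 (300 nM final) for 17 h at 37 C. Viability was then read in the same wells by CellTiter-Glo luminescence after 30 min at room temperature.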

[4] = biological target: Peroxisome proliferator-activated receptor delta (Homo sapiens) (UniProt Q03181); assay: qHTS assay to identify small molecule antagonists of the peroxisome proliferator-activated receptor delta (PPARd) signaling pathway (AID 743215; active means well fitted inhibition curve with a large enough effect in the signal ratio in the repeat runs, not every such curve was filed as active; the % refers to the signal ratio;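 further: cells stimulated with agonist L165041 at 300 nM final during compound exposure; series mostly up to about 62 µM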)
How it was run: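 Cells: HEK293H with a UAS-driven beta-lactamase reporter responsive to PPARd. Compounds were co-added with L165041 (300 nM, final) and incubated 17 h at 37 C before a 2 h room-temperature FRET substrate step and fluorescence reading.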

[5] = biological target: Bile acid receptor (Homo sapiens) (UniProt Q96RI1); assay: qHTS assay to identify small molecule antagonists of the farnesoid-X-receptor (FXR) signaling pathway (AID 743217; active means well fitted inhibition curve with a large enough effect in the signal ratio in the repeat runs, not every such curve was filed as active; the % refers to the signal ratio)
How it was run: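 Cells carrying a UAS-driven beta-lactamase reporter (GeneBLAzer FXR-UAS-bla HEK 293T) were plated and rested 5 h at 37 °C. Compounds in DMSO were added alongside chenodeoxycholic acid agonist at 50 uM final and left 16 h at 37 °C before FRET substrate readout.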

[6] = qHTS assay to identify small molecule agonists of the farnesoid-X-receptor (FXR) signaling pathway - cell viability counter screen (AID 743218); further: nearly all actives have a fitted effect of over 45% in size
How it was run: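 Cells were seeded, left 5 h at 37 C and 5% CO2, then dosed with compound in DMSO for 16 h. After the beta-lactamase FRET read, CellTiter-Glo was added and luminescence measured 30 min later.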

[7] = biological target: Bile acid receptor (Homo sapiens) (UniProt Q96RI1); assay: qHTS assay to identify small molecule agonists of the farnesoid-X-receptor (FXR) signaling pathway (AID 743220; active means well fitted activation curve with a large enough effect in the signal ratio in the repeat runs, not every such curve was filed as active; the % refers to the signal ratio)
How it was run: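 FXR-UAS-bla HEK 293T cells carrying a UAS-driven beta-lactamase reporter were plated for 5 h at 37C/5% CO2, then exposed to DMSO-dissolved Tox21 10K compounds for 16 h at 37C. A LiveBLAzer B/G FRET substrate was loaded for 2 h at room temperature before fluorescence reading.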

[8] = qHTS assay to identify small molecule antagonists of the farnesoid-X-receptor (FXR) signaling pathway - cell viability counter screen (AID 743221; active means well fitted cell-killing curve with a large enough effect in the repeat runs, not every such curve was filed as active; further: nearly all actives have a fitted effect of over 50% in size)
How it was run: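 Here viability was scored by luminescence after CellTiter-Glo addition to wells already read for beta-lactamase. Prior treatment: compound plus CDCA (50 uM final), 16 h, 37 C, HEK 293T FXR-bla cells.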

[9] = biological target: Vitamin D3 receptor (Homo sapiens) (UniProt P11473); assay: qHTS assay to identify small molecule agonists of the vitamin D receptor (VDR) signaling pathway (AID 743222; calls by dose curve)
How it was run: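 Cells carrying a VDR-driven beta-lactamase reporter are seeded at 2,000 per well and rested 4 h. Compounds in DMSO are added for 16 h at 37C, and FRET substrate fluorescence is measured after 2 h at room temperature.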

[10] = biological target: Vitamin D3 receptor (Homo sapiens) (UniProt P11473); assay: qHTS assay to identify small molecule antagonists of the vitamin D receptor (VDR) signaling pathway (AID 743223; active means well fitted inhibition curve with a large enough effect in the signal ratio in the repeat runs, not every such curve was filed as active; the % refers to the signal ratio)
How it was run: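 Inhibition of agonist-driven VDR signalling is scored in VDR-bla cells: 3 nM final 1alpha,25-dihydroxyvitamin D3 plus compound, 16 h at 37C, then beta-lactamase detection by FRET substrate fluorescence after 2 h.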

[11] = qHTS assay to identify small molecule agonists of the vitamin D receptor (VDR) signaling pathway - cell viability counter screen (AID 743224); further: series mostly up to about 63 µM; nearly all actives have a fitted effect of over 50% in size
How it was run: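 Cells: VDR-bla, 2,000/well, settled 4 h. Treatment: compounds in DMSO, 16 h, 37C/5% CO2. Readout: CellTiter-Glo luminescence after 30 min RT.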

[12] = qHTS assay to identify small molecule antagonists of the vitamin D receptor (VDR) signaling pathway - cell viability counter screen (AID 743225); further: nearly all actives have a fitted effect of over 50% in size
How it was run: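 Compounds were pinned onto VDR-bla HEK 293T cells together with 1-alpha,25-dihydroxyvitamin D3 at 3 nM final. After 16 h at 37C and 5% CO2 plus the reporter readout, cell viability was measured by CellTiter-Glo luminescence (30 min, room temperature).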

[13] = qHTS assay to identify small molecule agonists of the NFkB signaling pathway - cell viability counter screen (AID 1159515; calls by dose curve; further: series mostly up to about 61 µM; nearly all actives have a fitted effect of over 55% in size)
How it was run: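 Cells are seeded (2,000 NFkB-bla ME-180 per well), rested overnight, and dosed with DMSO-dissolved compounds for 5 hr at 37 C. Viability is then read by CellTiter-Glo luminescence after 30 min at room temperature.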

[14] = qHTS assay to identify small molecule agonists of the endoplasmic reticulum stress response signaling pathway (AID 1159516; active means well fitted activation curve with a large enough effect in the signal ratio in the repeat runs, not every such curve was filed as active; the % refers to the signal ratio)
How it was run: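 Cells are seeded at 1,500 per well and incubated overnight. Compounds in DMSO are added for 5 hr at 37 C, then beta-lactamase FRET substrate for 2 hr at room temperature, and fluorescence at 460 and 530 nm is measured.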

[15] = qHTS assay to identify small molecule agonists of the endoplasmic reticulum stress response signaling pathway - cell viability counter screen (AID 1159517; calls by dose curve)
How it was run: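 Steps: seed 1,500 ESRE-bla HeLa cells per well; incubate overnight at 37 C, 5% CO2; add compounds in DMSO for 5 hr; run FRET substrate 2 hr RT; add CellTiter-Glo, wait 30 min, read luminescence.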

[16] = qHTS assay to identify small molecule antagonists of the retinoid-related orphan receptor gamma (ROR-gamma) signaling pathway - cell viability counter screen (AID 1159520); further: nearly all actives have a fitted effect of over 50% in size
How it was run: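 Tet-on ROR gamma CHO cells were given compounds for 2 hr, then doxycycline hyclate at 1 uM final, and incubated 16 hr at 37 C. Viability was measured as ATP content by CellTiter-Glo luminescence.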

[17] = biological target: Nuclear receptor ROR-gamma (Homo sapiens) (UniProt P51449); assay: qHTS assay to identify small molecule antagonists of the retinoid-related orphan receptor gamma (ROR-gamma) signaling pathway (AID 1159521)
How it was run: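 Test compounds were applied to Tet-on RORγ CHO cells 2 h ahead of doxycycline hyclate (1 uM final). Luciferase reporter activity was quantified by luminescence after 16 h at 37 C and 5% CO2.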

[18] = qHTS assay to identify small molecule agonists of the AP-1 signaling pathway - cell viability counter screen (AID 1159525; calls by dose curve; further: nearly all actives have a fitted effect of over 55% in size)
How it was run: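 Same-well cytotoxicity counter screen of the Tox21 10K library in ME-180 cells. The readout is ATP-dependent luminescence after 5 h compound treatment. Data are normalised to DMSO and tetra n-octyl ammonium bromide controls.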

[19] = qHTS assay to identify small molecule agonists of the AP-1 signaling pathway (AID 1159526; calls by dose curve)
[20] = biological target: Retinoic acid receptor RXR-alpha (Homo sapiens) (UniProt P19793); assay: qHTS assay to identify small molecule agonists of the RXR signaling pathway (AID 1159527; calls by dose curve; further: nearly all actives have a fitted effect of over 35% in size)
How it was run: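 Using 9-cis retinoic acid as the reference agonist, chemicals were tested in HEK 293T cells […] for 16 hr; substrate loading lasted 2 hr at room temperature.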

Measured: Potency

Bile acid receptor (Homo sapiens), sequence (Q96RI1 whole entry, looked up): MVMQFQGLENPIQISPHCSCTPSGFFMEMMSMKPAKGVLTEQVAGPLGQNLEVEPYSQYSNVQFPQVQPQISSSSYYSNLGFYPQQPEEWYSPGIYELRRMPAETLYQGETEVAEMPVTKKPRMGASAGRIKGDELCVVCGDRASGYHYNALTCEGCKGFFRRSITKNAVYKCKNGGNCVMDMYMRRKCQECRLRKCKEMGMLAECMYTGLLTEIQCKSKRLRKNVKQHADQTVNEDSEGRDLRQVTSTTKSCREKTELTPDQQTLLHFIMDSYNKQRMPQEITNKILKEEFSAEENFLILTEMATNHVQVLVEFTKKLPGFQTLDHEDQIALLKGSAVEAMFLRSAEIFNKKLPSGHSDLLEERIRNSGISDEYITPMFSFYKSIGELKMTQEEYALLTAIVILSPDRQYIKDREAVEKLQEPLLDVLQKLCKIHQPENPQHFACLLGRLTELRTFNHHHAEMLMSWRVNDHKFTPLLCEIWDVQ
Retinoic acid receptor RXR-alpha (Homo sapiens), sequence (P19793 whole entry, looked up): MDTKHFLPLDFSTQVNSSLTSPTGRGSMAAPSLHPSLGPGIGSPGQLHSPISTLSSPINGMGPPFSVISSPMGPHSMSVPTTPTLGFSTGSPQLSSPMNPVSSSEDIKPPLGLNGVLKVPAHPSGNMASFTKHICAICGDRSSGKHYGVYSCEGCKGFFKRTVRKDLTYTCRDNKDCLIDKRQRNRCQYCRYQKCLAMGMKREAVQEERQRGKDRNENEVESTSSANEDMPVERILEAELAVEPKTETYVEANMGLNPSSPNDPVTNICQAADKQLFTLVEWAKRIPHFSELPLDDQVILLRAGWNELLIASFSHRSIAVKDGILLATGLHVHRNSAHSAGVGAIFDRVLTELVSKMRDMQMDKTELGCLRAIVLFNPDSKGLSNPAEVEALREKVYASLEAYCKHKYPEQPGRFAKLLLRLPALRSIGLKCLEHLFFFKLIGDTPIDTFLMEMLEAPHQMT
Vitamin D3 receptor (Homo sapiens), sequence (P11473 whole entry, looked up): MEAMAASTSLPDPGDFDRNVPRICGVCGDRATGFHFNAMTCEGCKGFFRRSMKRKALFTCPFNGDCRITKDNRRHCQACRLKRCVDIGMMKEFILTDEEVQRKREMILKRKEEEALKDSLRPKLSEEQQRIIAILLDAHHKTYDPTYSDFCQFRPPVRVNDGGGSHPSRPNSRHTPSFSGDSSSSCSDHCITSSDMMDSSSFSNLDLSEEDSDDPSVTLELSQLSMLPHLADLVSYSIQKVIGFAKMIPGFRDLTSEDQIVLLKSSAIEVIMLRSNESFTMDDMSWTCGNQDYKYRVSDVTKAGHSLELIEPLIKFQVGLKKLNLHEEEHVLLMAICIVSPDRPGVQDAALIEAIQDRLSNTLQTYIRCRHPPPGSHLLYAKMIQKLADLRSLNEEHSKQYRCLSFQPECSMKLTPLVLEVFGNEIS
Peroxisome proliferator-activated receptor delta (Homo sapiens), sequence (Q03181 whole entry, looked up): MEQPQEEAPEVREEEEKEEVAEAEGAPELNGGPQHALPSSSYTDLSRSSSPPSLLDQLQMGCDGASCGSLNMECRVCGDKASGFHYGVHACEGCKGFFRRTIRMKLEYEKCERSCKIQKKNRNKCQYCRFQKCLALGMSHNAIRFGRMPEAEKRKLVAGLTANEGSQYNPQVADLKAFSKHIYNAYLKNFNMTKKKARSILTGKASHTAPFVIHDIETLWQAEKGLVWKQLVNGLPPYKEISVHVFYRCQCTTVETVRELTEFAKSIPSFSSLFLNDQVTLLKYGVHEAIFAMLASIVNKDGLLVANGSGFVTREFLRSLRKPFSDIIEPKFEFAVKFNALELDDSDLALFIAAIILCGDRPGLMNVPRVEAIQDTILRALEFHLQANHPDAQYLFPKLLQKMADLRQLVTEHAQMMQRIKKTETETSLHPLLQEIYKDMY

CCCCSP(=O)(SCCCC)SCCCC
inactive: [1] | [2] | [3] | [4] | [5] | [6] | [7] | [8] | [9] | [10] | [11] | [12] | [13] | [14] | [15] | [16] | [17] | [18] | [19] | [20]

ClCc1ccccn1
inactive: [1] | [2] | [3] | [4] | [6] | [8] | [9] | [10] | [11] | [12] | [13] | [14] | [15] | [16] | [17] | [18] | [19] | [20]

CCCCOC(=O)COC(=O)c1ccccc1C(=O)OCCCC
inactive: [1] | [2] | [3] | [4] | [6] | [8] | [11] | [12] | [13] | [14] | [15] | [16] | [17] | [18] | [19] | [20]

CNC(=S)S
inactive: [1] | [2] | [3] | [4] | [6] | [8] | [9] | [10] | [11] | [12] | [13] | [14] | [15] | [16] | [17] | [18] | [19] | [20]

COC(=O)Nc1nc2ccccc2[nH]1
inactive: [1] | [2] | [3] | [4] | [6] | [8] | [9] | [11] | [12] | [13] | [14] | [15] | [16] | [17] | [18] | [19] | [20]

CCNCC
inactive: [1] | [2] | [3] | [4] | [6] | [8] | [9] | [11] | [12] | [13] | [14] | [15] | [16] | [17] | [18] | [19] | [20]

Brc1ccc(Br)cc1
inactive: [1] | [2] | [4] | [5] | [6] | [7] | [8] | [9] | [10] | [11] | [12] | [13] | [14] | [15] | [16] | [17] | [18] | [19] | [20]
